High-throughput results (PubChem BioAssay)
Sa RN4220 lethal: kills Staphylococcus aureus RN4220. AID 1259311. S. aureus RN4220 growth, OD600, 16 h. hit rate 0.33% among 330,000. inhibition, % (concentration not given with the values); in the data active means inhibition above about 85%;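 further: plate controls were untreated cells for no effect and reference antibiotic for full effect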
MazF activator: activators of E. coli MazEF toxin-antitoxin RNase; AID 504720; P0AE70; hit rate 0.32% among 350,000; activation, % at 20 µM; FAM/BHQ RNA-DNA oligo cleavage fluorescence, 5 h; in the data active means activation above about 50%
Target sequence (P0AE70 whole entry, looked up): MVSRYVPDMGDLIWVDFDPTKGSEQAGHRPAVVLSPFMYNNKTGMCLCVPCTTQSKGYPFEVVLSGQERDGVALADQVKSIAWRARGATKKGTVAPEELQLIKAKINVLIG
Mtb hypoxia rep: reduces hypoxia-regulated biosensor signal in M. tuberculosis | M. tuberculosis hypoxia-regulated fluorescent reporter, fluorescence | fluorescence inhibition, % (test concentration not listed) | hit rate 0.1% among 300,000 | AID 1159583; in the data active means fluorescence inhibition mostly above about 23%, no sharp cut-off; inactive means mostly below about 17%
TcdB inh: inhibitors of Clostridioides difficile toxin B glycohydrolase. AID 652162. TcdB glycohydrolase enzymatic assay, plate reader. inhibition, % at 9.99 µM. hit rate 0.24% among 350,000. P18177; in the data active means inhibition above about 10%
Sa ugtP lethal: growth inhibition of S. aureus ugtP deletion strain | growth inhibition, % (concentration not given with the values) | S. aureus RN4220 ugtP deletion, OD600 growth, 16 h | AID 1259309 | hit rate 0.54% among 330,000; in the data active means growth inhibition above about 68%;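 further: plate controls were untreated wells for no effect and antibiotic for full effect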
PfHsp40 rescue: rescue of PfHsp40-mediated yeast toxicity. hit rate 0.68% among 340,000. AID 504582. S. cerevisiae expressing PfHsp40, growth rescue, ATP luminescence. growth rescue, % at 12.5 µM; in the data active means growth rescue above about 28%, passing the limit was not always enough;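 further: yeast W303a lacking pdr1 and pdr3 grown in galactose medium; growth measured after three days at 30 °C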
* hit, by the source's call; x = no result given; + = active, no number. Compounds with a hit are over-represented: about 1.3% of the library has one in this group of screens.

SMILES	Sa RN4220 lethal	MazF activator	Mtb hypoxia rep	TcdB inh	Sa ugtP lethal	PfHsp40 rescue
Cc1n[nH]c(C)c1N=Nc1ccc(Br)cc1	18	3	14	2	59	242*
Cc1cc(NN=Cc2ccccc2O)c2ccccc2n1	-3	x	72*	x	-15	x
C[C@H]1CN([C@@H](C)CO)C(=O)Cc2cc(NS(=O)(=O)c3ccccc3)ccc2O[C@H]1CN(C)Cc1ccc(C(=O)O)cc1	x	x	x	0	x	x
CN1CC=C(/C=C/c2ccc(-c3ccccc3)cc2)CC1	21	11	12	x	93*	x
O=C(CSc1ccc(Cl)cc1)NN=Cc1ccc([N+](=O)[O-])o1	46	x	-2	x	100*	x
c1ccc(CSc2ncnc3c2cnn3Cc2ccccc2)cc1	-4	-9	8	x	97*	-1
CC=Cc1ccc2n(c1=O)C[C@H]1[C@H](CO)[C@@H](C(=O)NCCC)N(C(=O)c3cccnc3)[C@@H]21 (mixture of isomers)	x	x	x	0	x	x
CO[C@H]1CN(C)C(=O)c2cc(NC(=O)Nc3ccc(Cl)cc3)ccc2OC[C@H](C)N(C)C[C@@H]1C	x	x	x	0	x	x
C=CCNc1nc(Cl)nc(NCc2ccco2)n1	-3	1	3	0	5	0
Cc1ccc(NC(=O)CSc2nsc(SCC(=O)Nc3ccc(C)cc3C)c2C#N)c(C)c1	x	-41	x	-1	x	55*
COc1cc(C(=O)NNC(=S)NC(=O)c2ccccc2C)cc(OC)c1OC	21	-1	9	x	0	6
S=C(NCCSCc1c(Cl)cccc1Cl)Nc1ccccc1	22	-13	x	x	0	285*
COc1cccc(CNC(=O)CSc2ccc(-c3ccccn3)nn2)c1	3	4	7	1	10	357*
CCOC(=O)c1[nH]nc(-c2cc(CC)c(O)cc2O)c1-c1cscn1	6	-6	3	15*	-1	-1
C=CCn1c(=O)c(C(=O)NCc2ccccc2)c(O)c2ccccc21	3	0	8	2	25	129*
COc1ccc(-c2coc3c(C)c4oc(=O)c(CC(=O)O)c(C)c4cc23)cc1	93*	-10	9	-1	100*	0
Cn1cc(Cl)c(C(=O)N/N=C/c2ccc3c4c(cccc24)CC3)n1	x	68*	x	x	x	1
O=C(Nc1ccccc1)N1CC=C(c2ccc(F)cc2)CC1	1	-6	x	x	-18	3
O=C(N/N=C/c1sc(N2CCOCC2)nc1-c1ccccc1)c1ccccc1O	x	-5	x	x	x	238*
COc1ccc(C=NNc2nonc2N)cc1OC	1	x	x	x	-3	x
Cc1ccc(S(=O)(=O)N2[C@@H](c3ccccc3)C(C(=O)O)=CC[C@H]2c2ccc(C(C)C)cc2)cc1	x	-6	x	-2	x	133*
C[C@@H]1COC(=O)[C@@H](Cc2ccc(F)cc2)C/C=C\C[C@@H](CC(=O)N(CCO)Cc2ccccc2)C(=O)N1	x	-1	x	0	x	0
CC(C)(C)C(=O)ON=C1C(=O)N(c2ccccc2)c2ccccc21	2	x	x	x	-13	x
O=C(c1cccnc1)N1CC(=O)N2[C@@H](CO)[C@@H](c3ccc(C#CCC4CCCC4)cc3)[C@@H]2C1	x	x	x	2	x	x
Cc1cc(O)ccc1N/C=C1\CCCC1=O	3	-4	4	x	-5	0
Cc1cccc(C)c1NC(=S)Nc1ccc(Cl)c(Cl)c1	19	-11	11	2	-12	-1
CC(C)NC(=O)N(C)C[C@H]1Oc2ccc(NC(=O)c3ccncc3)cc2C(=O)N([C@@H](C)CO)C[C@H]1C	x	x	x	0	x	x
Clc1nc(-c2ccccn2)nc2scc(-c3ccccc3)c12	12	1	-1	x	56	400*
CCC(C(=O)NN=Cc1cccnc1)c1ccccc1 (configuration not stated)	-1	x	20	x	-3	x
